# Inconclusive results are not listed. Where a call stands in place of a potency, no number is given. Values without a mark were called inactive. Active and inactive are the calls of the source. Calls come from the whole dose curve; as a rule, active = well fitted curve in the direction sought with a large enough effect; inconclusive = small, poorly fitted or top-dose-only effect, or another doubt; inactive = no such curve, though single readings can be large; an effect the other way counts as inactive or inconclusive.
# Assays:
# C33A = assay: Primary qHTS to identify gynecologic anti-cancer compounds using libraries of approved drugs and bioactive compounds (AID 1345084); conditions: Gynecologic cancer cell panel viability, ATPlite luminescence, 48 h; series mostly up to 57.5 µM; note: nearly all actives have a fitted effect of over 55% in size
# Outline: (§1)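 Five-point cytotoxicity, 48 h drug exposure at 37 C, 5% CO2, on cells seeded 16 h beforehand. ATP content read by ATPlite luminescence.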
# CAOV3 = assay: as above; conditions: Gynecologic cancer cell panel viability, ATPlite luminescence, 48 h; series mostly up to 57.5 µM
# Outline: as §1
# Es-2 = assay: as above; conditions: Gynecologic cancer cell panel viability, ATPlite luminescence, 48 h; series mostly up to 57.5 µM
# Outline: as §1
# HeLa = assay: as above; conditions: Gynecologic cancer cell panel viability, ATPlite luminescence, 48 h; series mostly up to 57.5 µM
# Outline: as §1
# Hek293T = assay: as above; conditions: Gynecologic cancer cell panel viability, ATPlite luminescence, 48 h, control line for the selectivity index; series mostly up to 57.5 µM
# Outline: as §1
# JEG-3 = assay: as above; conditions: Gynecologic cancer cell panel viability, ATPlite luminescence, 48 h; series mostly up to 57.5 µM
# Outline: as §1
# OV90 = assay: as above; conditions: Gynecologic cancer cell panel viability, ATPlite luminescence, 48 h; series mostly up to 57.5 µM
# Outline: as §1
# PA-1 = assay: as above; conditions: Gynecologic cancer cell panel viability, ATPlite luminescence, 48 h; series mostly up to 57.5 µM
# Outline: as §1
# SKOV3 = assay: as above; conditions: Gynecologic cancer cell panel viability, ATPlite luminescence, 48 h; series mostly up to 57.5 µM
# Outline: as §1
# Tov-21-G = assay: as above; conditions: Gynecologic cancer cell panel viability, ATPlite luminescence, 48 h; series mostly up to 57.5 µM
# Outline: as §1
# Tov112D = assay: as above; conditions: Gynecologic cancer cell panel viability, ATPlite luminescence, 48 h; series mostly up to 57.5 µM
# Outline: as §1
# [1] = qHTS assay to identify inhibitors of the type 1 interferon - major histocompatibility complex class I in skeletal muscle: Counter screen cell viability and HiBit confirmation (AID 1347412); conditions: iHSKM muscle cells + IFN-b, HiBiT or CellTiter-Glo, 24 h; Viability; note: nearly all actives have a fitted effect of over 60% in size
# Outline: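 Duplicate plates, pinned identically: one read for HiBiT-tagged endogenous HLA-B luminescence, the other for ATP-content viability via CellTiter Glo. Cells were genome-engineered human myoblasts given 4 ng/ml IFN-b; compounds 12-pt, 1:3 from 46 uM final; 24 hr exposure.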
# CASKI = assay: Primary qHTS to identify gynecologic anti-cancer compounds using libraries of approved drugs and bioactive compounds (AID 1345084); conditions: Gynecologic cancer cell panel viability, ATPlite luminescence, 48 h; series mostly up to 57.5 µM; note: nearly all actives have a fitted effect of over 55% in size
# Outline: as §1
# Potency is the fitted concentration of half-maximal effect.
SMILES,Potency (C33A),Potency (CAOV3),Potency (Es-2),Potency (HeLa),Potency (Hek293T),Potency (JEG-3),Potency (OV90),Potency (PA-1),Potency (SKOV3),Potency (Tov-21-G),Potency (Tov112D),Potency [1],Potency (CASKI)
CC1=CC2C(CC1OC1OC(CO)C(O)C(O)C1O)C(C)CC(=O)C2C(C)C (stereo not given),inactive,inactive,inactive,inactive,inactive,inactive,inactive,inactive,inactive,inactive,inactive,–,–
COc1cc2c(NC3CCN(CC4CCCCC4)CC3)nc(N3CCCN(C(C)C)CC3)nc2cc1OCCCN1CCCCC1,14.1 µM (active),3.98 µM (active),3.98 µM (active),–,20 µM (active),5.62 µM (active),3.16 µM (active),5.62 µM (active),3.98 µM (active),20 µM (active),7.94 µM (active),24.9 µM (active),–
NC(=O)[C@H]1CCS[C@@H]2C[C@]3(CCCN3C(=O)Cc3ccc(NC(=O)COc4ccc(Cl)cc4Cl)cc3)C(=O)N12,inactive,inactive,inactive,31.6 µM (active),–,–,inactive,15.8 µM (active),–,–,–,–,–
Cc1ccc(NC(=O)c2ccc(CN3CC[C@H](N(C)C)C3)c(C(F)(F)F)c2)cc1Nc1nccc(-c2cncnc2)n1,inactive,inactive,–,inactive,inactive,inactive,5.01 µM (active),–,inactive,inactive,inactive,–,–
O=C(/C=C\n1cnc(-c2cc(C(F)(F)F)cc(C(F)(F)F)c2)n1)N1CC(F)(F)C1,inactive,2.82 µM (active),3.16 µM (active),17.8 µM (active),1.58 µM (active),–,inactive,1.41 µM (active),–,–,–,–,–
COc1ccc(-c2cnc3ccc(NCc4ccc(S(N)(=O)=O)cc4)nn23)cc1OC,inactive,inactive,inactive,inactive,inactive,inactive,–,–,–,inactive,inactive,–,–
COc1cc(NC(=O)Nc2cccc(CNC(=O)O[C@H]3CCOC3)c2)ccc1-c1cnco1,inactive,inactive,–,–,–,inactive,–,1.41 µM (active),–,8.91 µM (active),inactive,–,–
CN(C)C/C=C/C(=O)Nc1cc2c(Nc3ccc(F)c(Cl)c3)ncnc2cc1OC1CCOC1 (stereo not given),20 µM (active),10 µM (active),–,–,–,inactive,–,–,–,5.62 µM (active),–,–,–
O=C(c1ccc(/C=C/c2n[nH]c3ccccc23)cc1)N1CCNCC1,inactive,inactive,–,2.24 µM (active),inactive,–,8.91 µM (active),8.91 µM (active),–,–,–,–,–
CC(=O)OC12COC1CC(O)C1(C)C(=O)C(O)C3=C(C)C(OC(=O)C(O)C(NC(=O)OC(C)(C)C)c4ccccc4)CC(O)(C(OC(=O)c4ccccc4)C21)C3(C)C (stereo not given),inactive,inactive,–,–,–,inactive,inactive,–,inactive,–,inactive,–,–
COC(=O)CCc1cc2ccoc2c(OC)c1O[C@@H]1O[C@H](CO)[C@@H](O)[C@H](O)[C@H]1O,inactive,–,inactive,inactive,inactive,inactive,inactive,inactive,inactive,inactive,inactive,–,inactive
C/C=C1\[C@H](O[C@@H]2O[C@H](CO)[C@@H](O)[C@H](O)[C@H]2O)OC=C2C(=O)OCCc3ccc(O)c(c3)Oc3ccc(cc3)CCOC(=O)C[C@H]21,inactive,inactive,inactive,inactive,inactive,–,inactive,inactive,–,inactive,inactive,–,–
CC(=O)O[C@@](C)(C(=O)/C=C/C(C)(C)O)[C@H]1[C@H](O)C[C@@]2(C)[C@@H]3CC=C4[C@@H](C=C(O)C(=O)C4(C)C)[C@]3(C)C(=O)C[C@]12C,inactive,0.282 µM (active),–,2.51 µM (active),–,inactive,4.47 µM (active),11.2 µM (active),–,2.82 µM (active),–,–,4.47 µM (active)
Cc1c(F)cc(C(=O)NC2CC2)cc1-c1c(F)cn2c(C(C)(C)C)nnc2c1F,inactive,inactive,inactive,inactive,inactive,inactive,inactive,inactive,inactive,inactive,inactive,–,–
C=C(C(=O)OC)C1C(O)CC2(C)C(O)CCC(=O)C2C1O (stereo not given),inactive,inactive,–,–,inactive,inactive,inactive,–,–,–,–,–,inactive
COc1ccc(Oc2cc(C)c(-c3csc(NC(=O)c4ccncc4)n3)c(C)c2)cc1,inactive,inactive,–,–,–,–,–,–,1 µM (active),–,inactive,–,0.891 µM (active)
COc1cc2c(cc1OC)N1C(=O)C[C@]34C=CCN5CC[C@@H]2[C@@H](CC3)[C@]514,inactive,inactive,inactive,inactive,inactive,inactive,inactive,inactive,inactive,inactive,inactive,–,–

# From PubChem BioAssay (NCATS)
